# Assay results reported in the supplement of paper PMC12282887.
# Counter-ions that a name gives are not always drawn. ± gives the standard deviation of the averaged measurements.
# System: E. coli BW25113 marRABp lux reporter
# Test: promoter activity interaction Z-score (Lux/OD deviation from empty-vector control); higher = stronger promoter induction by the compound
# Protocol: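 E. coli BW25113 (wild type or ΔmarA/ΔsoxS/Δrob) carrying pTU175 luxCDABE promoter reporters was grown in LB in 384-well plates at 37°C with each of 94 compounds at 4 two-fold concentrations, in biological duplicates. Luminescence and OD600 were read every 30 min for 12 h and integrated as AUC over 8 h (0-8 h WT, 1-9 h mutants). Lux AUC was divided by OD AUC; the interaction score is the residual of a Huber robust fit of each promoter against the empty-vector control, then Z-transformed per promoter.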
structure (smiles),measurement,setting,value
C[C@@H](O)[C@H]1C(=O)N2C(C(=O)O)=C(S[C@@H]3CN[C@H](C(=O)N(C)C)C3)[C@H](C)[C@H]12 [Meropenem],promoter activity interaction Z-score,"0.011 µg/ml, genetic background: wild type",-0.451 ± 0.26
same,promoter activity interaction Z-score,"0.011 µg/ml, genetic background: ΔmarA",-0.532 ± 0.041
same,promoter activity interaction Z-score,"0.011 µg/ml, genetic background: Δrob",-0.399 ± 0.031
same,promoter activity interaction Z-score,"0.011 µg/ml, genetic background: ΔsoxS",-0.178 ± 0.1
same,promoter activity interaction Z-score,"0.022 µg/ml, genetic background: wild type",-0.13 ± 0.065
same,promoter activity interaction Z-score,"0.022 µg/ml, genetic background: ΔmarA",-0.4 ± 0.097
same,promoter activity interaction Z-score,"0.022 µg/ml, genetic background: Δrob",-0.114 ± 0.41
same,promoter activity interaction Z-score,"0.022 µg/ml, genetic background: ΔsoxS",0.18 ± 0.22
same,promoter activity interaction Z-score,"0.044 µg/ml, genetic background: wild type",0.785
same,promoter activity interaction Z-score,"0.044 µg/ml, genetic background: ΔmarA",-0.754
same,promoter activity interaction Z-score,"0.044 µg/ml, genetic background: Δrob",1
same,promoter activity interaction Z-score,"0.044 µg/ml, genetic background: ΔsoxS",-0.0187
CNC(C)C1CCC(N)C(OC2C(N)CC(N)C(OC3OCC(C)(O)C(NC)C3O)C2O)O1 (stereo not given) [Gentamicin],promoter activity interaction Z-score,"0.13 µg/ml, genetic background: wild type",-0.229 ± 0.24
same,promoter activity interaction Z-score,"0.13 µg/ml, genetic background: ΔmarA",-0.193 ± 0.19
same,promoter activity interaction Z-score,"0.13 µg/ml, genetic background: Δrob",-0.0111 ± 0.062
same,promoter activity interaction Z-score,"0.13 µg/ml, genetic background: ΔsoxS",0.027 ± 0.11
same,promoter activity interaction Z-score,"0.26 µg/ml, genetic background: wild type",-0.22 ± 0.026
same,promoter activity interaction Z-score,"0.26 µg/ml, genetic background: ΔmarA",-0.108 ± 0.19
same,promoter activity interaction Z-score,"0.26 µg/ml, genetic background: Δrob",-0.0765 ± 0.087
same,promoter activity interaction Z-score,"0.26 µg/ml, genetic background: ΔsoxS",0.17 ± 0.086
same,promoter activity interaction Z-score,"0.52 µg/ml, genetic background: wild type",0.575 ± 0.65
same,promoter activity interaction Z-score,"0.52 µg/ml, genetic background: ΔmarA",0.543 ± 0.31
same,promoter activity interaction Z-score,"0.52 µg/ml, genetic background: Δrob",0.678 ± 1
same,promoter activity interaction Z-score,"0.52 µg/ml, genetic background: ΔsoxS",0.166
O=C(O)COCCN1CCN(C(c2ccccc2)c2ccc(Cl)cc2)CC1 (stereo not given) [Cetirizine dihydrochloride],promoter activity interaction Z-score,"28.9 µg/ml, genetic background: wild type",-0.0717 ± 0.029
same,promoter activity interaction Z-score,"28.9 µg/ml, genetic background: ΔmarA",0.0437 ± 0.062
same,promoter activity interaction Z-score,"28.9 µg/ml, genetic background: Δrob",0.000338 ± 0.29
same,promoter activity interaction Z-score,"28.9 µg/ml, genetic background: ΔsoxS",-0.0906 ± 0.0024
same,promoter activity interaction Z-score,"57.7 µg/ml, genetic background: wild type",0.151 ± 0.32
same,promoter activity interaction Z-score,"57.7 µg/ml, genetic background: ΔmarA",-0.0182 ± 0.02
same,promoter activity interaction Z-score,"57.7 µg/ml, genetic background: Δrob",-0.17 ± 0.18
same,promoter activity interaction Z-score,"57.7 µg/ml, genetic background: ΔsoxS",-0.0648 ± 0.1
same,promoter activity interaction Z-score,"115.5 µg/ml, genetic background: wild type",-0.301 ± 0.014
same,promoter activity interaction Z-score,"115.5 µg/ml, genetic background: ΔmarA",-0.0679 ± 0.12
same,promoter activity interaction Z-score,"115.5 µg/ml, genetic background: Δrob",-0.391 ± 0.15
same,promoter activity interaction Z-score,"115.5 µg/ml, genetic background: ΔsoxS",-0.384 ± 0.18
same,promoter activity interaction Z-score,"230.9 µg/ml, genetic background: wild type",-0.385 ± 0.034
same,promoter activity interaction Z-score,"230.9 µg/ml, genetic background: ΔmarA",-0.279 ± 0.0034
same,promoter activity interaction Z-score,"230.9 µg/ml, genetic background: Δrob",-0.565 ± 0.14
same,promoter activity interaction Z-score,"230.9 µg/ml, genetic background: ΔsoxS",-0.389 ± 0.19
